# In all, about 5,500 compounds went through this assay and about 2,000 (36%) were called active. Not shown: some 18% with an inconclusive outcome. Some of the results follow. A number with no mark means an inactive call. No stated cut-off is given here; in the data, active means normalized growth mostly below about 0.91 (no sharp cut-off); inconclusive means no clear call, values can overlap the other calls; inactive means mostly above about 0.92.
# Assay: chemical genetic growth profiling, strain panel (AID 1159580);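 further: tested at 20 µM; growth read once vehicle control cultures reached saturation at 30 °C; 1 = growth at the plate median or of vehicle wells; lower values mean less growth of the strain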
# Conditions: growth OD
# [1] = S. cerevisiae deletion strains, locus YAL013W, strain DEP1, active compounds read low
# [2] = S. cerevisiae deletion strains, locus YBR229C, strain ROT2, active compounds read low
# [3] = S. cerevisiae deletion strains, locus YDL101C, strain DUN1, active compounds read low
# [4] = S. cerevisiae deletion strains, locus YDR150W, strain NUM1, active compounds read low
# [5] = S. cerevisiae deletion strains, locus YEL061C, strain CIN8, active compounds read low
# [6] = S. cerevisiae deletion strains, locus YGR078C, strain PAC10, active compounds read low
# [7] = S. cerevisiae deletion strains, locus YHR030C, strain SLT2, active compounds read low
# [8] = S. cerevisiae deletion strains, locus YHR087W, strain rtc3, active compounds read low
# [9] = S. cerevisiae deletion strains, locus YJR043C, strain POL32, active compounds read low
# [10] = S. cerevisiae deletion strains, locus YJR075W, strain HOC1, active compounds read low
# [11] = S. cerevisiae deletion strains, locus YKL190W, strain CNB1, active compounds read low
# [12] = S. cerevisiae deletion strains, locus YLR039C, strain RIC1, active compounds read low
# [13] = S. cerevisiae deletion strains, locus YLR058C, strain SHM2 (second series), active compounds read low
# [14] = S. cerevisiae deletion strains, locus YLR085C, strain ARP6, active compounds read low
# [15] = S. cerevisiae deletion strains, locus YLR262C, strain YPT6, active compounds read low
# [16] = S. cerevisiae deletion strains, locus YML094W, strain GIM5, active compounds read low
# [17] = S. cerevisiae deletion strains, locus YMR219W, strain ESC1, active compounds read low
# [18] = S. cerevisiae deletion strains, locus YMR263W, strain SAP30, active compounds read low
# [19] = S. cerevisiae deletion strains, locus YNL153C, strain GIM3, active compounds read low
# [20] = S. cerevisiae deletion strains, locus YNL298W, strain CLA4 (second series), active compounds read low
# [21] = S. cerevisiae deletion strains, locus YNL322C, strain KRE1, active compounds read low
# [22] = S. cerevisiae deletion strains, locus YNR030W, strain Alg12, active compounds read low
# [23] = S. cerevisiae deletion strains, locus YPL055C, strain LGE1, active compounds read low
# [24] = S. cerevisiae deletion strains, locus YPL241C, strain CIN2, active compounds read low
# [25] = S. cerevisiae deletion strains, locus YPR135W, strain CTF4, active compounds read low
smiles,measurement,setting,value
NNC(=S)Nc1ccc2c(c1)OCCO2,normalized growth,[1],1.01
same,normalized growth,[2],1.01
same,normalized growth,[3],1.01
same,normalized growth,"S. cerevisiae deletion strains, locus YDL134C, strain PPH21, active compounds read low",1.01
same,normalized growth,[4],0.956
same,normalized growth,[5],0.983
same,normalized growth,[6],0.991
same,normalized growth,"S. cerevisiae deletion strains, locus YGR229C, strain SMI1, active compounds read low",0.986
same,normalized growth,[7],1.02
same,normalized growth,[8],1.05
same,normalized growth,[9],1
same,normalized growth,[10],1.05
same,normalized growth,[11],0.99
same,normalized growth,[12],0.983
same,normalized growth,[13],1.01
same,normalized growth,[14],0.939
same,normalized growth,[15],1.01
same,normalized growth,[16],0.944
same,normalized growth,[17],1.02
same,normalized growth,[18],0.996
same,normalized growth,"S. cerevisiae deletion strains, locus YMR307W, strain GAS1, active compounds read low",0.954
same,normalized growth,"S. cerevisiae deletion strains, locus YNL128W, strain TEP1, active compounds read low",0.976
same,normalized growth,[19],0.994
same,normalized growth,[20],0.992
same,normalized growth,[21],1.02
same,normalized growth,[22],0.806 (active)
same,normalized growth,[23],0.967
same,normalized growth,[24],1.1
same,normalized growth,[25],0.823
NC(N)=NC(N)=Nc1ccc2c(c1)OCCO2,normalized growth,[1],0.987
same,normalized growth,[2],1.01
same,normalized growth,[3],1.01
same,normalized growth,[4],0.918
same,normalized growth,[5],0.995
same,normalized growth,[6],0.99
same,normalized growth,[7],0.983
same,normalized growth,[8],1.01
same,normalized growth,[9],0.989
same,normalized growth,[10],0.993
same,normalized growth,[11],0.994
same,normalized growth,[12],1
same,normalized growth,[13],0.994
same,normalized growth,[14],0.963
same,normalized growth,[15],0.998
same,normalized growth,[16],1.06
same,normalized growth,[17],0.996
same,normalized growth,[18],0.943
same,normalized growth,[19],1.01
same,normalized growth,[20],0.993
same,normalized growth,[21],1
same,normalized growth,[22],0.995
same,normalized growth,"S. cerevisiae deletion strains, locus YOL006C, strain TOP1, active compounds read low",1.03
same,normalized growth,[23],0.993
same,normalized growth,[24],0.927
same,normalized growth,[25],1.01
same,normalized growth,"S. cerevisiae strains, strain wild type, active compounds read low",0.995
CC(C)C[C@@H](CN)CC(=O)O,normalized growth,"S. cerevisiae deletion strains, locus YAL021C, strain ccr4, active compounds read low",1.04
same,normalized growth,"S. cerevisiae deletion strains, locus YAL026C, strain drs2, active compounds read low",1.03
same,normalized growth,"S. cerevisiae deletion strains, locus YAL030W, strain snc1, active compounds read low",1.02
same,normalized growth,"S. cerevisiae deletion strains, locus YBL061C, strain skt5, active compounds read low",1.01
same,normalized growth,"S. cerevisiae deletion strains, locus YBR009C, strain hhf1, active compounds read low",1
same,normalized growth,"S. cerevisiae deletion strains, locus YBR023C, strain chs3, active compounds read low",1.02
same,normalized growth,"S. cerevisiae deletion strains, locus YBR171W, strain sec66, active compounds read low",1.02
same,normalized growth,"S. cerevisiae deletion strains, locus YBR231C, strain swc5, active compounds read low",0.994
same,normalized growth,"S. cerevisiae deletion strains, locus YBR279W, strain paf1, active compounds read low",1.02
same,normalized growth,"S. cerevisiae deletion strains, locus YCL011C, strain gbp2, active compounds read low",1.03
same,normalized growth,"S. cerevisiae deletion strains, locus YCL016C, strain dcc1, active compounds read low",1.04
same,normalized growth,"S. cerevisiae deletion strains, locus YCL061C, strain MRC1, active compounds read low",1.02
same,normalized growth,"S. cerevisiae deletion strains, locus YCL069W, strain vba3, active compounds read low",1.04
same,normalized growth,"S. cerevisiae deletion strains, locus YCR088W, strain abp1, active compounds read low",1.02
same,normalized growth,"S. cerevisiae deletion strains, locus YDL005C, strain med2, active compounds read low",1.02
same,normalized growth,"S. cerevisiae deletion strains, locus YDL040C, strain nat1, active compounds read low",1.01
same,normalized growth,"S. cerevisiae deletion strains, locus YDR001C, strain nth1, active compounds read low",1.01
same,normalized growth,"S. cerevisiae deletion strains, locus YDR069C, strain doa4, active compounds read low",1.01
same,normalized growth,"S. cerevisiae deletion strains, locus YDR137W, strain rgp1, active compounds read low",1.06
same,normalized growth,"S. cerevisiae deletion strains, locus YDR159W, strain sac3, active compounds read low",0.965
same,normalized growth,"S. cerevisiae deletion strains, locus YDR195W, strain ref2",0.977
same,normalized growth,"S. cerevisiae deletion strains, locus YDR297W, strain sur2, active compounds read low",1.01
same,normalized growth,"S. cerevisiae deletion strains, locus YDR334W, strain swr1, active compounds read low",1.02
same,normalized growth,"S. cerevisiae deletion strains, locus YDR335W, strain msn5, active compounds read low",1.04
same,normalized growth,"S. cerevisiae deletion strains, locus YDR392W, strain spt3, active compounds read low",0.954
same,normalized growth,"S. cerevisiae deletion strains, locus YEL003W, strain gim4, active compounds read low",1.01
same,normalized growth,"S. cerevisiae deletion strains, locus YEL037C, strain rad23, active compounds read low",1.01
same,normalized growth,"S. cerevisiae deletion strains, locus YEL061C, strain CIN8 (second series), active compounds read low",1.01
same,normalized growth,"S. cerevisiae deletion strains, locus YER015W, strain faa2, active compounds read low",1
same,normalized growth,"S. cerevisiae deletion strains, locus YER016W, strain bim1, active compounds read low",1.04
same,normalized growth,"S. cerevisiae deletion strains, locus YER111C, strain swi4, active compounds read low",1.02
same,normalized growth,"S. cerevisiae deletion strains, locus YER155C, strain BEM2 (second series), active compounds read low",1
same,normalized growth,"S. cerevisiae deletion strains, locus YFR010W, strain ubp6, active compounds read low",1.01
same,normalized growth,"S. cerevisiae deletion strains, locus YGL167C, strain pmr1, active compounds read low",1.02
same,normalized growth,"S. cerevisiae deletion strains, locus YGL173C, strain kem1, active compounds read low",1.01
same,normalized growth,"S. cerevisiae deletion strains, locus YGL227W, strain vid30, active compounds read low",1.01
same,normalized growth,"S. cerevisiae deletion strains, locus YGL240W, strain doc1, active compounds read low",1
same,normalized growth,"S. cerevisiae deletion strains, locus YGL253W, strain hxk2, active compounds read low",1.02
same,normalized growth,"S. cerevisiae deletion strains, locus YHR013C, strain ard1, active compounds read low",1.05
same,normalized growth,"S. cerevisiae deletion strains, locus YHR027C, strain rpn1, active compounds read low",1.01
same,normalized growth,[7],1.09
same,normalized growth,"S. cerevisiae deletion strains, locus YHR079C, strain IRE1, active compounds read low",0.981
same,normalized growth,"S. cerevisiae deletion strains, locus YHR142W, strain chs7, active compounds read low",1.03
same,normalized growth,"S. cerevisiae deletion strains, locus YJL092W, strain hpr5, active compounds read low",1.01
same,normalized growth,"S. cerevisiae deletion strains, locus YJL095W, strain BCK1 (second series), active compounds read low",1.02
same,normalized growth,"S. cerevisiae deletion strains, locus YJL095W, strain BCK1, active compounds read low",0.989
same,normalized growth,"S. cerevisiae deletion strains, locus YJL115W, strain asf1, active compounds read low",1.03
same,normalized growth,"S. cerevisiae deletion strains, locus YJL129C, strain trk1, active compounds read low",1.03
same,normalized growth,"S. cerevisiae deletion strains, locus YJL154C, strain vps35, active compounds read low",1.02
same,normalized growth,"S. cerevisiae deletion strains, locus YJL164C, strain tpk1, active compounds read low",1
same,normalized growth,"S. cerevisiae deletion strains, locus YJL166W, strain qcr8, active compounds read low",1.01
same,normalized growth,"S. cerevisiae deletion strains, locus YJL187C, strain SWE1, active compounds read low",1.01
same,normalized growth,"S. cerevisiae deletion strains, locus YJR066W, strain TOR1, active compounds read low",0.959
same,normalized growth,"S. cerevisiae deletion strains, locus YKL160W, strain elf1, active compounds read low",1.04
same,normalized growth,"S. cerevisiae deletion strains, locus YKR026C, strain gcn3, active compounds read low",1.01
same,normalized growth,"S. cerevisiae deletion strains, locus YKR091W, strain srl3, active compounds read low",1.01
same,normalized growth,"S. cerevisiae deletion strains, locus YLL001W, strain dnm1, active compounds read low",0.995
same,normalized growth,"S. cerevisiae deletion strains, locus YLL026W, active compounds read low",1.01
same,normalized growth,"S. cerevisiae deletion strains, locus YLL041C, strain sdh2, active compounds read low",1.03
same,normalized growth,"S. cerevisiae deletion strains, locus YLR027C, strain aat2, active compounds read low",1.02
same,normalized growth,"S. cerevisiae deletion strains, locus YLR113W, strain HOG1, active compounds read low",0.992
same,normalized growth,"S. cerevisiae deletion strains, locus YLR221C, strain rsa3, active compounds read low",0.998
same,normalized growth,"S. cerevisiae deletion strains, locus YLR258W, strain gsy2, active compounds read low",1.04
same,normalized growth,"S. cerevisiae deletion strains, locus YLR262C, strain YPT6 (second series), active compounds read low",1.02
same,normalized growth,"S. cerevisiae deletion strains, locus YLR320W, strain mms22, active compounds read low",0.981
same,normalized growth,"S. cerevisiae deletion strains, locus YLR342W, strain FKS1, active compounds read low",1.04
same,normalized growth,"S. cerevisiae deletion strains, locus YLR357W, strain rsc2, active compounds read low",0.987
same,normalized growth,"S. cerevisiae deletion strains, locus YLR370C, strain arc18, active compounds read low",1.03
same,normalized growth,"S. cerevisiae deletion strains, locus YLR384C, strain iki3, active compounds read low",1.02
same,normalized growth,"S. cerevisiae deletion strains, locus YML120C, strain ndi1, active compounds read low",1.01
same,normalized growth,"S. cerevisiae deletion strains, locus YMR058W, strain fet3, active compounds read low",1.02
same,normalized growth,"S. cerevisiae deletion strains, locus YMR125W, strain sto1, active compounds read low",1.02
same,normalized growth,"S. cerevisiae deletion strains, locus YMR129W, active compounds read low",1.02
same,normalized growth,"S. cerevisiae deletion strains, locus YMR205C, strain PFK2, active compounds read low",0.993
same,normalized growth,"S. cerevisiae deletion strains, locus YMR231W, strain pep5, active compounds read low",1.01
same,normalized growth,"S. cerevisiae deletion strains, locus YNL071W, strain lat1, active compounds read low",1.02
same,normalized growth,"S. cerevisiae deletion strains, locus YNL183C, strain NPR1, active compounds read low",0.923
same,normalized growth,"S. cerevisiae deletion strains, locus YNL209W, strain ssb2, active compounds read low",1.01
same,normalized growth,"S. cerevisiae deletion strains, locus YNL248C, strain rpa49, active compounds read low",1.01
same,normalized growth,"S. cerevisiae deletion strains, locus YNL322C, strain KRE1 (second series), active compounds read low",1.02
same,normalized growth,"S. cerevisiae deletion strains, locus YNR049C, strain mso1, active compounds read low",1.01
same,normalized growth,"S. cerevisiae deletion strains, locus YOR001W, strain rrp6, active compounds read low",1.01
same,normalized growth,"S. cerevisiae deletion strains, locus YOR070C, strain gyp1, active compounds read low",1.02
same,normalized growth,"S. cerevisiae deletion strains, locus YOR080W, strain dia2, active compounds read low",1.03
same,normalized growth,"S. cerevisiae deletion strains, locus YOR083W, strain WHI5, active compounds read low",0.974
same,normalized growth,"S. cerevisiae deletion strains, locus YOR106W, strain vam3, active compounds read low",1.03
same,normalized growth,"S. cerevisiae deletion strains, locus YOR231W, strain MKK1, active compounds read low",0.982
same,normalized growth,"S. cerevisiae deletion strains, locus YOR265W, strain rbl2, active compounds read low",0.999
same,normalized growth,"S. cerevisiae deletion strains, locus YOR270C, strain vph1, active compounds read low",1.12
same,normalized growth,"S. cerevisiae deletion strains, locus YOR290C, strain snf2, active compounds read low",1.06
same,normalized growth,"S. cerevisiae deletion strains, locus YPL051W, strain arl3, active compounds read low",1.04
same,normalized growth,"S. cerevisiae deletion strains, locus YPL078C, strain atp4, active compounds read low",1.04
same,normalized growth,"S. cerevisiae deletion strains, locus YPL106C, strain sse1, active compounds read low",1.02
same,normalized growth,"S. cerevisiae deletion strains, locus YPL240C, strain hsp82, active compounds read low",1.02
same,normalized growth,"S. cerevisiae deletion strains, locus YPL256C, strain CLN2, active compounds read low",0.984
